Bioassay records (PubChem BioAssay)
ANO1 activ – mouse TMEM16A channel activation, primary screen; 0.3% of 340,000 active; B-score at 10 µM; AID 623877; HEK293 TMEM16A/YFP-H148Q/I152L, iodide quench fluorescence; hits give low values; Q8BHY3;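 active = fluorescence-ratio B-score plate-corrected deviation score at least 3 library SD below zero, with starting fluorescence score within 5 deviations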;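 note: channel opened by trigger with iodide after compound preincubation; score built on the fluorescence ratio of max minus min over baseline; more negative score means more quench and so TMEM16A activation or potentiation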
Target sequence (Q8BHY3 whole entry, looked up): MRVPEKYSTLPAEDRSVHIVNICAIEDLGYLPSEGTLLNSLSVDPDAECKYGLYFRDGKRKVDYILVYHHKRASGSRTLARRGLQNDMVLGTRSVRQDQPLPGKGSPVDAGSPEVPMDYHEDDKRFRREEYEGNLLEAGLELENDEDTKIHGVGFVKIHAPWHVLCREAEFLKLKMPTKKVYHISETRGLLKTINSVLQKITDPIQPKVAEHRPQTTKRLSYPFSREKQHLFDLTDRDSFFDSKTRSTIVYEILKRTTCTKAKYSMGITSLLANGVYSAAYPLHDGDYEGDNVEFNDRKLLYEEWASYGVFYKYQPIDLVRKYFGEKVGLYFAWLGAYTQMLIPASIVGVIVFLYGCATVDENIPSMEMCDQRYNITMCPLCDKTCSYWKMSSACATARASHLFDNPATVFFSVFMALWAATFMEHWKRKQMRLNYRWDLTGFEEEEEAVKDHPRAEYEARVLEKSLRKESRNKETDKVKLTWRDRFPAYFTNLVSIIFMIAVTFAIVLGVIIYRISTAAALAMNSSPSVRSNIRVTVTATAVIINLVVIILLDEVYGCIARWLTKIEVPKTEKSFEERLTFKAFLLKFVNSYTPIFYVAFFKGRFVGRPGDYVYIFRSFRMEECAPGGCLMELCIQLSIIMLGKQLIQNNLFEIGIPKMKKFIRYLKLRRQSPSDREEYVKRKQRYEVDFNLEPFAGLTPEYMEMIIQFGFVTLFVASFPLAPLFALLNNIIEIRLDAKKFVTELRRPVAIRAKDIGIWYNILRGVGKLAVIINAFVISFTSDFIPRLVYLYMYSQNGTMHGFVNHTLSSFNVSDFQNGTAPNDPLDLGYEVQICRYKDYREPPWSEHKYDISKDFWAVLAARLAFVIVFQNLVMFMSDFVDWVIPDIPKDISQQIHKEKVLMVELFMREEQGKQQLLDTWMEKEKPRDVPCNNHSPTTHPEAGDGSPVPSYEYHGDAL
CHT allo act – allosterically activates the human high affinity choline transporter. AID 488977. Q9GZV3. 0.49% of 310,000 active. B-score at 10 µM. CHT-expressing cells, membrane potential dye, choline EC20; hits give high values; LV-AA mutant CHT in HEK293 cells;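 active = initial fluorescence not abnormally high and integrated response B-score, plate-corrected, over 3 SD above library mean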
TMEM16A inh – blocks the mouse calcium-activated chloride channel TMEM16A; Q8BHY3; AID 588511; normalized B-score (activity score, 25-100; higher = stronger inhibition) at 10 µM; 1.2% of 310,000 active; HEK293 TMEM16A/YFP iodide influx fluorescence, ionomycin;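 active = ratio plate-corrected score three or more library SD toward inhibition, starting fluorescence score within five deviations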;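 note: score derived from kinetic fluorescence span divided by baseline fluorescence per well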
CHT inh – inhibitors of human choline transporter CHT; Q9GZV3; 0.86% of 310,000 active; CHT-expressing cells, membrane potential dye, choline response; hits give low values; AID 488975; B-score at 10 µM;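 active = B-score over 3 SD under the library average, and starting fluorescence ratio not unusually high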;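 note: choline stimulus applied at its EC90 after an EC20 pre-addition; B-score computed on integrated fluorescence ratio after choline addition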
* marks the source's active call; other numbers are inactive results; i = inactive; . = not tested or not shown. Sampled rows, rich in hits. Any-hit rate of the full collection: about 2.4%.

SMILES	ANO1 activ	CHT allo act	TMEM16A inh	CHT inh
CCc1ccc(NC(=O)Cn2cc([N+](=O)[O-])nc2C)cc1	i	i	i	i
CCOC(=O)N1CCN(C(=O)c2c[nH]c3ccc(S(=O)(=O)N(C)c4cccc(C)c4)cc3c2=O)CC1	-6.3*	i	i	i
O=C1Nc2ccccc2C(=O)N2[C@H](c3ccccc3)[C@@H]3C(=O)N(Cc4ccccc4)C(=O)[C@@H]3[C@H]12	i	i	i	i
COc1ccc(-c2cc(C(F)(F)F)nc(SCC(=O)N3CC(C)OC(C)C3)n2)cc1OC (stereo not given)	-4.6*	.	.	.
COC(=O)c1[nH]c2c(c1C)C(=O)CC(c1cccc(OC)c1)C2 (stereo not given)	i	i	i	i
Cc1nnc(NC(=O)C2CCN(S(=O)(=O)c3ccc(Cl)cc3)CC2)s1	i	i	i	i
NS(=O)(=O)c1ccc(NCc2cc(Cl)ccc2OCc2ccc(F)cc2)cc1	i	i	25*	i
NNC(=O)c1cc2c(N3CCC(Cc4ccccc4)CC3)ncnc2s1	i	i	100*	i
COc1ccc(/C=N/NC(=O)c2cc(Br)ccc2O)cc1Cn1cc(Cl)cn1	i	i	100*	i
Fc1ccccc1C1c2cccn2CCN1C(=S)Nc1ccc(Br)cc1 (stereo not given)	-4.6*	i	i	i
COC(=O)c1ccc2c(=O)n(Cc3ccc4c(c3)OCO4)c(SCC(=O)N3CCCC3)nc2c1	.	i	i	i
COC(=O)C(NC=O)C(O)(Cc1ccccc1)C(F)(F)F (stereo not given)	i	i	i	i
O=C(COc1cccc(C(F)(F)F)c1)Nc1ccc(S(=O)(=O)N2CCCCC2)cc1	i	i	i	i
COc1ccc(N2CCN(C(=O)c3ccc(-c4nc5ccccc5s4)o3)CC2)cc1	-28*	.	.	.
O=C(CSc1ccccc1Cl)N1CCC(c2nc3ccccc3s2)CC1	i	i	100*	i
CCn1cnc2sc(C(=O)N3CCN(Cc4ccc5c(c4)OCO5)CC3)c(C)c2c1=O	.	i	25*	i
COc1cc(/C=C2\C(=O)ON=C2c2ccc(Cl)cc2)ccc1O	-5.9*	i	i	i
CCN(CC)C(=O)CC(c1ccc(OC)cc1)c1c(O)cc(OC)cc1OC (stereo not given)	-9.9*	i	i	i
CCC(NC(=O)C1C2C=CC(C2)C1C(=O)O)c1ccc(C)cc1 (stereo not given)	i	i	i	i
NC(=O)NC(c1ccc(Cl)cc1)c1ccccc1Cl (stereo not given)	i	i	i	i
CSc1nc2cc(Oc3cccc(Cl)c3Cl)c(Cl)cc2[nH]1	i	i	100*	i
CC(C)c1cccc(C(C)C)c1OC(=O)[C@H]1OC(c2ccc(Br)cc2)=C[C@@H]1c1ccc(Br)cc1	i	.	.	.
CN1C(=O)/C(=C/c2cc(N=Nc3ccccc3)ccc2O)SC1=S	i	i	100*	i
O=C(C1CCCN(c2ncnc3c2nc2n3CCCCC2)C1)N1CCCCC1 (stereo not given)	i	i	i	i
Cc1noc(C)c1CSCC(=O)N1CCN(c2ccc([N+](=O)[O-])cc2)CC1	i	i	25*	i
SMILES	ANO1 activ	CHT allo act	TMEM16A inh	CHT inh
Cc1ccc(S(=O)(=O)N(CC(=O)NCCC2=CCCCC2)Cc2ccccc2F)cc1	i	i	25*	i
O=C(Nc1ccc(OCC(F)(F)C(F)F)c(C(F)(F)F)c1)c1ccc(Cl)cc1	i	i	100*	i
O=C1C=CC(=O)N1c1cccc(-c2ccccc2)c1	i	i	i	i
CC1CCCCC12NC(=O)N(CC(=O)OCc1cccc(F)c1)C2=O (stereo not given)	-20*	.	.	.
CC(=O)N1CCc2cc(S(=O)(=O)Nc3cccc(C(F)(F)F)c3)ccc21	i	i	25*	i
CN(C#N)c1nc(Cl)nc(Nc2cccc(Cl)c2)n1	i	i	i	i
O=C(O)c1cccc2c1C(=O)c1cccc3snc-2c13	i	i	i	i
O=C(Cn1nc(-c2ccccc2Cl)ccc1=O)Nc1ccc(Br)cc1	-30*	i	i	i
Cc1ccc(-c2csc(NCCn3c(C)nc4cc(C(F)(F)F)ccc43)n2)cc1	i	.	.	.
CC(=O)Nc1sc(C)c(C)c1C(=O)OCC(=O)N(CC(C)C)c1c(N)n(Cc2ccccc2)c(=O)[nH]c1=O	-6.6*	i	i	i
Cc1ccccc1-n1c2nc(=O)n(C)c(=O)c-2cc2ccccc21	i	i	100*	i
C[C@@H]1C(NC(=O)c2ccccc2)CC2CC1C2(C)C (stereo not given in full)	i	i	i	-5*
CC(=O)Nc1ccc(SCC(=O)c2cc(C)n(-c3ccccc3F)c2C)cc1	i	i	i	i
CCOC(=O)N1CCC(NC(=O)C2CCCN(Cc3nc(-c4ccc(CC)cc4)oc3C)C2)CC1 (stereo not given)	i	i	25*	i
CCOC(=O)C(C)On1c(-c2cccc(Cl)c2)nc2ccc([N+](=O)[O-])cc21 (stereo not given)	i	i	100*	i
S=C(S)N1CCCC1	i	i	100*	i
CCOc1cc(/C=C(\C#N)C(=O)Nc2cccc(C(=O)O)c2)ccc1OCc1ccccc1Cl	i	i	100*	i
O=C(CC1(CC(=O)N2CCOCC2)CCCC1)Nc1ccccc1	i	.	.	.
Brc1ccc(CSc2nnc(-c3cccnc3)o2)cc1	i	i	i	-6.3*
O=C(CCN1CCCCC1)NNC(=O)C12CC3CC(CC(C3)C1)C2	i	i	i	i
O=C(Nc1ccc(Cl)c(S(=O)(=O)Nc2ccccc2Cl)c1)c1cccs1	i	i	25*	i
CCC(=O)NC(=S)NNC(=O)COc1ccc(Br)cc1	i	i	i	i
COc1cc(OC)c(NC(C)C(=O)N2CCCC2)cc1Cl (stereo not given)	i	i	i	-8.7*
CCN(CC)S(=O)(=O)c1ccc2oc(C(=O)NCCN3CCOCC3)c(C)c2c1	i	i	i	i
CCc1ccc2oc(=O)cc(CN(C)Cc3ccccc3)c2c1	i	i	100*	i
CC1(C(=O)CSc2nc3ccccc3s2)CCC(=O)O1 (stereo not given)	i	i	100*	i
Cc1oc(-c2ccccc2)cc1C(=O)NCc1ccncc1	i	i	i	i
Cc1ccc(S(=O)(=O)N2CCN(c3nn(C)c(=O)n(C)c3=O)CC2)cc1C	i	.	.	.
O=C(NCC1CCCO1)c1ccccc1-c1nc(-c2ccc(F)cc2)no1 (stereo not given)	i	i	100*	i
CCN(c1ccccc1)S(=O)(=O)c1cc(C(=O)NCC(c2ccc(OC)cc2)N(C)C)ccc1C (stereo not given)	i	.	.	.
